The target of assay [1] is Cellular tumor antigen p53 (Homo sapiens) (UniProt P04637). Put plainly: Primary qHTS for small molecule compounds that upregulate eGFP-tagged delta133p53alpha (in N-terminal) cells. (AID 2060322). Also: nearly all actives have a fitted effect of over 75% in size. Also: potency is read from the fitted curve at half-maximal effect.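 As to activation: series mostly up to about 56 µM; 0% = DMSO vehicle and 100% = reference activator.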 Particulars: NCI-H358 eGFP-delta133p53alpha fluorescence, 24 h; activation: hits give high values. Put shortly: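 NCI-H358 cells pre-induced 24 h with 10 ng/ml doxycycline to express N-terminal eGFP-delta133p53alpha, then dosed 24 h at 37C without doxycycline; fixed, Hoechst-stained, GFP intensity by laser scanning cytometry, normalized to DMSO (0%) and 57.5 uM 5-azacytidine (100%).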
Chain of Cellular tumor antigen p53 (Homo sapiens) (P04637 whole entry, looked up): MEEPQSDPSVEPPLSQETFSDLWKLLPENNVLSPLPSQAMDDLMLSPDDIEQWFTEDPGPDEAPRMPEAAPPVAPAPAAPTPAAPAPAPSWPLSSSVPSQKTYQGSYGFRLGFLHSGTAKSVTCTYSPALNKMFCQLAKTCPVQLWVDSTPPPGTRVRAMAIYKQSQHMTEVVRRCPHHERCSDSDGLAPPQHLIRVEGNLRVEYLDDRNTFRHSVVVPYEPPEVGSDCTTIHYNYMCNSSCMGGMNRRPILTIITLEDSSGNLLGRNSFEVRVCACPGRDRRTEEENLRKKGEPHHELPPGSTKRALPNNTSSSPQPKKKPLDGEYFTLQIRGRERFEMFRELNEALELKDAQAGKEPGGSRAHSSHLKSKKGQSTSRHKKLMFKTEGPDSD
(In general: Quantitative high-throughput screening tests each substance at several concentrations.)

In assay [2] the target is Aldehyde dehydrogenase, mitochondrial (Homo sapiens) (UniProt P05091). Put plainly: qHTS for Inhibitors of the Aldehyde Dehydrogenase Family (ALDH2) Primary screen (AID 2061308).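 Also: plate controls were vehicle for no effect and reference inhibitor for full effect; nearly all actives have a fitted effect of over 55% in size.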
In assay [3] the target is Retinaldehyde dehydrogenase 3 (Homo sapiens) (UniProt P47895). The experiment in a line: qHTS for Inhibitors of the Aldehyde Dehydrogenase Family (ALDH1A3) Primary screen (AID 2061315).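 Also: plate controls were DMSO vehicle for no effect and reference inhibitor for full effect.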
A short description of assay [4]: BET inhibitor-based combinations targeting novel dependencies in MECOM-rearranged (r) AML: SET-2 cell line (AID 2202231). Also: nearly all actives have a fitted effect of over 35% in size. Also: potency is read from the fitted curve at half-maximal effect.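 As to viability: plate controls were DMSO treated cells for no effect and wells without cells for full effect.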 The settings on record: SET-2 AML cells viability, CellTiter-Glo luminescence, 48 h; viability: hits give low values, concentration not given here. Put shortly: (§1)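 A 48 hr incubation preceded viability reading by CellTiter-Glo, with 15 min room-temperature development. Dose series had 11 points; normalization used DMSO and empty wells; AUC was computed and mean-centered per line as Z-AUC.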
For orientation: In ATP-based viability assays light output follows the ATP content of the culture.

Assay [5] is described as follows: BET inhibitor-based combinations targeting novel dependencies in MECOM-rearranged (r) AML: OCI-AML3 cell line (AID 2202232). Also: nearly all actives have a fitted effect of over 35% in size. Also: potency is read from the fitted curve at half-maximal effect. Particulars: Potency: OCI-AML3 viability. Put shortly: as §1
A short description of assay [6]: BET inhibitor-based combinations targeting novel dependencies in MECOM-rearranged (r) AML: MV-4-11 cell line (AID 2202233). Also: nearly all actives have a fitted effect of over 45% in size. Also: potency is read from the fitted curve at half-maximal effect. The procedure, abridged: (§2)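 Each compound is tested in an 11-point concentration series against 500 seeded cells/well for 48 hr. The luminescent viability signal is normalized to DMSO and blank wells, then reduced to AUC and a cell-line-centred Z-AUC.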

Assay [7] in a line: BET inhibitor-based combinations targeting novel dependencies in MECOM-rearranged (r) AML: HNT-34 cell line (AID 2202234). Also: nearly all actives have a fitted effect of over 35% in size. Also: potency is read from the fitted curve at half-maximal effect. The procedure, abridged: as §2
Assay [8] can be described thus: BET inhibitor-based combinations targeting novel dependencies in MECOM-rearranged (r) AML: AML-191 cell line (AID 2202236; also: nearly all actives have a fitted effect of over 35% in size; also: potency is read from the fitted curve at half-maximal effect). Put shortly: as §1
Assay [9] can be described thus: BET inhibitor-based combinations targeting novel dependencies in MECOM-rearranged (r) AML: AML-194 cell line (AID 2202237; also: nearly all actives have a fitted effect of over 40% in size; also: potency is read from the fitted curve at half-maximal effect). Put shortly: as §1
Assay [10] can be described thus: BET inhibitor-based combinations targeting novel dependencies in MECOM-rearranged (r) AML: UCSD-AML1 cell line (AID 2202235). Also: nearly all actives have a fitted effect of over 40% in size. Also: potency is read from the fitted curve at half-maximal effect. Put shortly: as §2

Several values for one entry are separate records, joined by “and”; a condition that tells them apart may be missing. Equal entries are not always repeated. Inconclusive results are not listed. A number with no mark means an inactive call. Activity calls are given as the source filed them. Calls follow the shape of the dose curve; as a rule, active = well fitted curve in the direction sought with a large enough effect; inconclusive = small, poorly fitted or top-dose-only effect, or another doubt; inactive = no such curve, though single readings can be large; an effect the other way counts as inactive or inconclusive.

The viability is a read-out of living cells in per cent, often relative to untreated cells. In the case of `N#Cc1ccc(C2CCCc3cncn32)cc1` (configuration not stated), the activation in assay [1] is -5%. In addition, the Potency entry in [2], in assay [3], in assay [5], in [6], in assay [7] and in [8] was “inactive” throughout. The Potency result in assay [9] is “inactive”. Further, the viability in [4] is 109%.

`Nc1ccn([C@@H]2O[C@H](CO)[C@@H](O)C2(F)F)c(=O)n1`: the activation in assay [1] is -26.8% and -6.68%. Further, the Potency entry in [2] and in assay [3] was “inactive” throughout. Further, the Potency in assay [4] is 0.0235 µM (active); in assay [5], 0.0105 µM (active); in assay [6], 0.0059 µM (active); in assay [7] it was 0.0372 µM (active); in assay [10] it was 0.0186 µM (active); in assay [8], 0.0132 µM (active). In addition, in assay [9], the Potency is 0.0209 µM (active).

For `O=C1CCC[C@@H]2[C@H]3CCC[N+]4([O-])CCC[C@@H](CN12)[C@@H]34` (some centres not stated), in [1], the activation is 7.08% and -17.9%. Besides, the Potency entry in [2], in [3], in assay [5], in assay [6], in assay [7] and in [10] was “inactive” in each case. Also, the Potency entry in [8] and in assay [9] was “inactive” in each case. For the same compound, the viability in [4] was 118%.

Turning to `C1=C/COCc2cc(ccc2OCCN2CCCC2)Nc2nccc(n2)-c2cccc(c2)COC/1`, the Potency in assay [1] was 15.3 µM (active); in assay [4], 4.17 µM (active); in [5], 3.32 µM (active); in assay [6] it was 0.0132 µM (active); in assay [7] it was 2.09 µM (active); in [10], 1.18 µM (active). Also, in assay [9], the Potency is 2.35 µM (active). In addition, the Potency result in assay [2] and in assay [3] was “inactive” each time.

With `CCc1c2c(nc3ccc(O)cc13)-c1cc3c(c(=O)n1C2)COC(=O)[C@]3(O)CC`, the Potency in assay [1] was 1.51 µM (active); in assay [4] it was 0.0166 µM (active); in [5], 0.0093 µM (active); in assay [6], 0.0093 µM (active); in assay [10], 0.0083 µM (active); in assay [8], 0.0093 µM (active). In assay [9], the Potency was 0.0118 µM (active). Also, the Potency entry in assay [2] and in assay [3] was “inactive” throughout.

For the compound `Cc1ccccc1C(C(=O)NC1CCCCC1)N(C(=O)CNc1ccc(C#N)cc1)c1cccc(F)c1` (configuration not stated), the activation in [1] was 17.1% and 3.57%. Further, the Potency entry in [2], in assay [3], in [5], in assay [6], in assay [7] and in assay [10] was “inactive” in each case. The Potency entry in [8] and in assay [9] was “inactive” in each case. In assay [4], the viability was 109%.

`CC1CCN(c2cc(N3CCN(C)CC3)ccc2NC(=O)c2cc(C#N)c[nH]2)CC1`: the activation in [1] is 4.19% and 20.5%. For the same compound, the Potency result in assay [2] and in assay [3] was “inactive” in each case. Moreover, the viability in [4] was 116%. In addition, the Potency is 20.9 µM (active) in [5]; 8.33 µM (active) in assay [6]; 26.3 µM (active) in [7]; 20.9 µM (active) in assay [10]; 20.9 µM (active) in assay [8]; 23.5 µM (active) in assay [9].

Take `OCc1ccccc1O[C@@H]1O[C@H](CO)[C@@H](O)[C@H](O)[C@H]1O`: the activation in assay [1] is 2.68%. Also, the Potency entry in assay [2], in assay [3], in assay [5], in [6], in assay [7] and in [10] was “inactive” throughout. Moreover, the Potency entry in assay [8] and in assay [9] was “inactive” in each case. The viability in assay [4] is 115%.

`Nc1ccn(C2CO[C@H](CO)O2)c(=O)n1` (some centres not stated): the activation in assay [1] is -4.75%. Further, the Potency entry in assay [2], in [3], in assay [5], in [6], in assay [7] and in assay [10] was “inactive” each time. Further, the Potency entry in assay [9] was “inactive”. Also, the viability in assay [4] was 113%.

As to `O=C(Cc1ccc(-c2ccc(OCCN3CCOCC3)cc2)cn1)NCc1ccccc1`, the activation in assay [1] is 20.5%. Also, the Potency result in assay [2] and in assay [3] was “inactive” throughout. Further, the Potency was 0.166 µM (active) in assay [4]; 0.105 µM (active) in assay [5]; 0.118 µM (active) in [6]; 0.118 µM (active) in assay [10]; 0.0934 µM (active) in assay [8]; 0.0934 µM (active) in assay [9].

With `Cn1ncc2cc(-c3cnc(N)c(Cl)c3N3CCC4(CCNC4=O)CC3)ccc21`, in assay [1], the activation is -11.6%. Also, the Potency entry in assay [2], in [3] and in assay [5] was “inactive” in each case. Besides, the viability in assay [4] was 103%. Further, the figures for the Potency in assay [6], in [10] and in [8] were 5.25 µM (active), 10.5 µM (active) and 0.296 µM (active), respectively.

Take `Cc1cccc(Nc2nc(N[C@@H]3CCCC[C@H]3N)ncc2C(N)=O)c1`: the activation in assay [1] is 14.8%. For the same compound, the Potency entry in [2] and in [3] was “inactive” in each case. Further, the Potency in [4] was 29.5 µM (active); in [5], 16.6 µM (active); in assay [6], 2.63 µM (active); in assay [7], 18.6 µM (active); in assay [8], 18.6 µM (active); in assay [9], 16.6 µM (active).

With `N#CCNC(=O)c1ccc(-c2ccnc(Nc3ccc(N4CCOCC4)cc3)n2)cc1`, the Potency in assay [1] is 8.49 µM (active); in assay [4], 4.17 µM (active); in assay [5], 16.6 µM (active); in [6], 0.833 µM (active); in [7], 2.95 µM (active); in assay [10] it was 1.48 µM (active). Also, the Potency in [8] is 4.68 µM (active); in [9], 5.25 µM (active). Further, the Potency result in [2] and in assay [3] was “inactive” each time.

In the case of `CN1CCC(CNc2ccc3ncc(-c4cccc(OC(F)(F)F)c4)n3n2)CC1`, the Potency was 26.9 µM (active) in assay [1]; 11.8 µM (active) in assay [4]; 8.33 µM (active) in assay [5]; 0.166 µM (active) in assay [6]; 5.25 µM (active) in assay [7]; 5.9 µM (active) in [10]. For the same compound, the Potency in assay [8] was 5.25 µM (active); in assay [9], 4.17 µM (active). Besides, the Potency entry in [2] and in [3] was “inactive” each time.

On to `COC(=O)c1ccc2c(C(=Nc3ccc(N(C)C(=O)CN4CCN(C)CC4)cc3)c3ccccc3)c(O)[nH]c2c1`, for which the activation in assay [1] was 5.68%. In addition, the Potency entry in assay [2] and in assay [3] was “inactive” throughout. The Potency in assay [4] is 11.8 µM (active); in assay [5] it was 10.5 µM (active); in assay [6], 0.166 µM (active); in [7], 1.32 µM (active); in [10] it was 5.25 µM (active); in [8], 5.25 µM (active). Further, the Potency in assay [9] is 5.25 µM (active).

The record behind these values is PubChem BioAssay (NCATS).
